Laboratory results from publication PMC7862700, “An all-to-all approach to the identification of sequence-specific readers for epigenetic DNA modifications on cytosine”.

Target: T1, ELK1 (Homo sapiens, UniProt P19419 1-428)
T1 sequence: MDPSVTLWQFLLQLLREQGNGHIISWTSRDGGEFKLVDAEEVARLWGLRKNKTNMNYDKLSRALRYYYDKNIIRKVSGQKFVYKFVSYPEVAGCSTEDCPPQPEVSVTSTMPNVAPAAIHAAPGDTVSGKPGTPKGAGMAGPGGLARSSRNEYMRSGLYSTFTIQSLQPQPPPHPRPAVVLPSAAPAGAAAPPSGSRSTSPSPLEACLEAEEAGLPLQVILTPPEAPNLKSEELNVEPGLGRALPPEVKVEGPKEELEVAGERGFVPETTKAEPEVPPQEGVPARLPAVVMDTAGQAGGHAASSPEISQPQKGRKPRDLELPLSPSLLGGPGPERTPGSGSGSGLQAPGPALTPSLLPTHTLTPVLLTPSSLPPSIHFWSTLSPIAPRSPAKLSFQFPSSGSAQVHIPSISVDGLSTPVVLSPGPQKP
Test: DAPPL (digital affinity profiling via proximity ligation, sequencing); 10 mM Tris-HCl pH 7.5, 50 mM NaCl, 1 mM DTT, 4% glycerol, room temperature, 30 min; GST-TFs on glutathione beads, 16-mer random dsDNA library, 0.1% formaldehyde crosslink after washing; high values mean tight binding
Settings: protein: recombinant; tags: N-terminal GST; dsDNA, one strand shown
In short: (§1)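 Human transcription factors carrying a GST fusion were produced in yeast, bound to glutathione beads, tagged with DNA barcodes and pooled together with a tag-only sample. Each pool was held with 200 nmole of a random double-stranded 16-mer DNA library in Tris/NaCl/DTT/glycerol buffer for 30 min at room temperature, then washed, crosslinked in 0.1% formaldehyde, proximity-ligated with BsaI/T4 ligase (1 h, 37 °C), PCR-amplified and sequenced on an Illumina NextSeq500. Binding signal is the read frequency of each hexamer for a given factor divided by its frequency in the tag-only sample.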

| Sequence | binding signal |
| --- | --- |
| CATAAC | 1.2 fold enrichment (6-mer frequency, TF over GST control) |
| TATCCC | 1.65 fold enrichment (6-mer frequency, TF over GST control) |
| TGTTAC | 1.55 fold enrichment (6-mer frequency, TF over GST control) |
| ACCCAC | 1.24 fold enrichment (6-mer frequency, TF over GST control) |
| TATTGC | 1.33 fold enrichment (6-mer frequency, TF over GST control) |
| ATTGAA | 1.16 fold enrichment (6-mer frequency, TF over GST control) |
| CGATAC | 1.19 fold enrichment (6-mer frequency, TF over GST control) |
| CGCTAC | 1.23 fold enrichment (6-mer frequency, TF over GST control) |
| CTGGTC | 1.23 fold enrichment (6-mer frequency, TF over GST control) |
| GGAAGC | 1.64 fold enrichment (6-mer frequency, TF over GST control) |
| CTTACG | 1.15 fold enrichment (6-mer frequency, TF over GST control) |
| CATCCG | 2.2 fold enrichment (6-mer frequency, TF over GST control) |
| TTTCAA | 1.23 fold enrichment (6-mer frequency, TF over GST control) |
| TACATC | 1.67 fold enrichment (6-mer frequency, TF over GST control) |
| CACAAC | 1.24 fold enrichment (6-mer frequency, TF over GST control) |
| ATCCCA | 1.14 fold enrichment (6-mer frequency, TF over GST control) |
| TGTCTC | 1.31 fold enrichment (6-mer frequency, TF over GST control) |
| TACCGC | 1.07 fold enrichment (6-mer frequency, TF over GST control) |
| ATGGCT | 1.34 fold enrichment (6-mer frequency, TF over GST control) |
| TCTGGG | 1.06 fold enrichment (6-mer frequency, TF over GST control) |

| Sequence | binding signal |
| --- | --- |
| CTACCC | 1.32 fold enrichment (6-mer frequency, TF over GST control) |
| TTCAGT | 1.04 fold enrichment (6-mer frequency, TF over GST control) |
| TGTACT | 1.44 fold enrichment (6-mer frequency, TF over GST control) |
| CACTTG | 1.48 fold enrichment (6-mer frequency, TF over GST control) |
| AAGCGG | 1.05 fold enrichment (6-mer frequency, TF over GST control) |
| ATCATG | 1.15 fold enrichment (6-mer frequency, TF over GST control) |
| ATAAAC | 1.16 fold enrichment (6-mer frequency, TF over GST control) |
| TAATCC | 1.26 fold enrichment (6-mer frequency, TF over GST control) |
| CCTTCA | 1.43 fold enrichment (6-mer frequency, TF over GST control) |
| TCTCAA | 1.27 fold enrichment (6-mer frequency, TF over GST control) |
| GGCTAG | 1.11 fold enrichment (6-mer frequency, TF over GST control) |
| TAGGAA | 1 fold enrichment (6-mer frequency, TF over GST control) |
| CACTGG | 1.07 fold enrichment (6-mer frequency, TF over GST control) |
| TTATCA | 1.15 fold enrichment (6-mer frequency, TF over GST control) |
| CATCAC | 1.1 fold enrichment (6-mer frequency, TF over GST control) |
| GCCAAT | 1.02 fold enrichment (6-mer frequency, TF over GST control) |
| ACACAA | 1.17 fold enrichment (6-mer frequency, TF over GST control) |
| CACATA | 1.14 fold enrichment (6-mer frequency, TF over GST control) |
| CTCATA | 1.48 fold enrichment (6-mer frequency, TF over GST control) |
| TGATTT | 1.2 fold enrichment (6-mer frequency, TF over GST control) |

Target: T2, GABPA (Homo sapiens, UniProt Q06546 1-454)
T2 sequence: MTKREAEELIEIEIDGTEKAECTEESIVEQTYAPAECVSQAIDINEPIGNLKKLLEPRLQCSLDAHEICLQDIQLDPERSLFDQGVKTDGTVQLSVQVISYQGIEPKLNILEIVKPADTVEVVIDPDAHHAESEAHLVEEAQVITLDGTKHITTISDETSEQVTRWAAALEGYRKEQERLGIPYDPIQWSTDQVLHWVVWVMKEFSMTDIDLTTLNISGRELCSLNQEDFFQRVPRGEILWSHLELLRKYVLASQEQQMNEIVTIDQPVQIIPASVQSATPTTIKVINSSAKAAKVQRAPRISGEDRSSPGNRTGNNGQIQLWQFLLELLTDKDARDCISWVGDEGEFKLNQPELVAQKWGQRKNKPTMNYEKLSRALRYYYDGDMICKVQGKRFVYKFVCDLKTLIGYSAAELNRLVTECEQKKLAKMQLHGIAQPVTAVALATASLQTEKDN
Test: as above
Settings: protein: recombinant; tags: N-terminal GST; dsDNA, one strand shown
In short: as §1

| Sequence | binding signal |
| --- | --- |
| CATAAC | 1.15 fold enrichment (6-mer frequency, TF over GST control) |
| TATCCC | 1.53 fold enrichment (6-mer frequency, TF over GST control) |
| TGTTAC | 1.39 fold enrichment (6-mer frequency, TF over GST control) |
| ACCCAC | 1.35 fold enrichment (6-mer frequency, TF over GST control) |
| TATTGC | 1.44 fold enrichment (6-mer frequency, TF over GST control) |
| ATTGAA | 1.07 fold enrichment (6-mer frequency, TF over GST control) |
| CGATAC | 1.27 fold enrichment (6-mer frequency, TF over GST control) |
| CGCTAC | 1.25 fold enrichment (6-mer frequency, TF over GST control) |
| CTGGTC | 1.25 fold enrichment (6-mer frequency, TF over GST control) |
| GGAAGC | 1.45 fold enrichment (6-mer frequency, TF over GST control) |
| CTTACG | 1.11 fold enrichment (6-mer frequency, TF over GST control) |
| CATCCG | 1.86 fold enrichment (6-mer frequency, TF over GST control) |
| TTTCAA | 1.31 fold enrichment (6-mer frequency, TF over GST control) |
| TACATC | 1.51 fold enrichment (6-mer frequency, TF over GST control) |
| CACAAC | 1.3 fold enrichment (6-mer frequency, TF over GST control) |
| ATCCCA | 1.15 fold enrichment (6-mer frequency, TF over GST control) |
| TGTCTC | 1.31 fold enrichment (6-mer frequency, TF over GST control) |
| TACCGC | 1.02 fold enrichment (6-mer frequency, TF over GST control) |
| ATGGCT | 1.29 fold enrichment (6-mer frequency, TF over GST control) |
| TCTGGG | 1.06 fold enrichment (6-mer frequency, TF over GST control) |

| Sequence | binding signal |
| --- | --- |
| CTACCC | 1.4 fold enrichment (6-mer frequency, TF over GST control) |
| TTCAGT | 1.06 fold enrichment (6-mer frequency, TF over GST control) |
| TGTACT | 1.24 fold enrichment (6-mer frequency, TF over GST control) |
| CACTTG | 1.32 fold enrichment (6-mer frequency, TF over GST control) |
| AAGCGG | 1.11 fold enrichment (6-mer frequency, TF over GST control) |
| ATCATG | 1.22 fold enrichment (6-mer frequency, TF over GST control) |
| ATAAAC | 1.11 fold enrichment (6-mer frequency, TF over GST control) |
| TAATCC | 1.25 fold enrichment (6-mer frequency, TF over GST control) |
| CCTTCA | 1.46 fold enrichment (6-mer frequency, TF over GST control) |
| TCTCAA | 1.27 fold enrichment (6-mer frequency, TF over GST control) |
| GGCTAG | 1.1 fold enrichment (6-mer frequency, TF over GST control) |
| TAGGAA | 1.04 fold enrichment (6-mer frequency, TF over GST control) |
| CACTGG | 1.15 fold enrichment (6-mer frequency, TF over GST control) |
| TTATCA | 1.05 fold enrichment (6-mer frequency, TF over GST control) |
| CATCAC | 1.18 fold enrichment (6-mer frequency, TF over GST control) |
| GCCAAT | 1.05 fold enrichment (6-mer frequency, TF over GST control) |
| ACACAA | 1.12 fold enrichment (6-mer frequency, TF over GST control) |
| CACATA | 1.11 fold enrichment (6-mer frequency, TF over GST control) |
| CTCATA | 1.36 fold enrichment (6-mer frequency, TF over GST control) |
| TGATTT | 1.33 fold enrichment (6-mer frequency, TF over GST control) |

Target: T3, ERG (Homo sapiens, UniProt P11308 1-479)
T3 sequence: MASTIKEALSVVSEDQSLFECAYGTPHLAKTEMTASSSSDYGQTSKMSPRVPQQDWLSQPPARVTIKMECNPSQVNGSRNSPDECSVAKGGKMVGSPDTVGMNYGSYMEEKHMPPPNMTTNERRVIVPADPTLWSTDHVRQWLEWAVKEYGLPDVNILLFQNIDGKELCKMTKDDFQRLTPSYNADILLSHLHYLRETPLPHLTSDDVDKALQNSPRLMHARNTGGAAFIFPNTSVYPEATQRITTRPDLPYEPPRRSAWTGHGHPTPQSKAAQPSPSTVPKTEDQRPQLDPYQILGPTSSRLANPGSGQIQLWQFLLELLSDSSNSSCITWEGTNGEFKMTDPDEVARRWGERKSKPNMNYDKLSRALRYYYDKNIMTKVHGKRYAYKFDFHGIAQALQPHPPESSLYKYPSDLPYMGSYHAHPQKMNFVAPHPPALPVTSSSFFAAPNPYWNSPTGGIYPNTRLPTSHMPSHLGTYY
Test: as above
Settings: protein: recombinant; tags: N-terminal GST; dsDNA, one strand shown
In short: as §1

| Sequence | binding signal |
| --- | --- |
| CATAAC | 1.1 fold enrichment (6-mer frequency, TF over GST control) |
| TATCCC | 1.58 fold enrichment (6-mer frequency, TF over GST control) |
| TGTTAC | 1.49 fold enrichment (6-mer frequency, TF over GST control) |
| ACCCAC | 1.1 fold enrichment (6-mer frequency, TF over GST control) |
| TATTGC | 1.31 fold enrichment (6-mer frequency, TF over GST control) |
| ATTGAA | 1.05 fold enrichment (6-mer frequency, TF over GST control) |
| CGATAC | 1.18 fold enrichment (6-mer frequency, TF over GST control) |
| CGCTAC | 1.24 fold enrichment (6-mer frequency, TF over GST control) |
| CTGGTC | 1.2 fold enrichment (6-mer frequency, TF over GST control) |
| GGAAGC | 1.85 fold enrichment (6-mer frequency, TF over GST control) |
| CTTACG | 1.02 fold enrichment (6-mer frequency, TF over GST control) |
| CATCCG | 2.45 fold enrichment (6-mer frequency, TF over GST control) |
| TTTCAA | 1.25 fold enrichment (6-mer frequency, TF over GST control) |
| TACATC | 1.65 fold enrichment (6-mer frequency, TF over GST control) |
| CACAAC | 1.25 fold enrichment (6-mer frequency, TF over GST control) |
| ATCCCA | 1.2 fold enrichment (6-mer frequency, TF over GST control) |
| TGTCTC | 1.23 fold enrichment (6-mer frequency, TF over GST control) |
| TACCGC | 1.08 fold enrichment (6-mer frequency, TF over GST control) |
| ATGGCT | 1.37 fold enrichment (6-mer frequency, TF over GST control) |
| TCTGGG | 1.04 fold enrichment (6-mer frequency, TF over GST control) |
